Reference: PubChem BioAssay AID720597 (Broad Institute, 2013)
Measured potencies and affinities stand elsewhere. Calls of active or inactive are those of the source.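 Rule for the calls: active = fitted half-maximal dose no more than twice the top valid tested dose, for compounds that lower signal; inconclusive = fit invalid, or curve flat with activity between -70 and -30; inactive = potency past limit, curve flat within ±30, or signal increasing.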

Target: NAD-dependent protein deacylase sirtuin-5, mitochondrial (Homo sapiens) (UniProt Q9NXA8)
Sequence (Q9NXA8 whole entry, looked up): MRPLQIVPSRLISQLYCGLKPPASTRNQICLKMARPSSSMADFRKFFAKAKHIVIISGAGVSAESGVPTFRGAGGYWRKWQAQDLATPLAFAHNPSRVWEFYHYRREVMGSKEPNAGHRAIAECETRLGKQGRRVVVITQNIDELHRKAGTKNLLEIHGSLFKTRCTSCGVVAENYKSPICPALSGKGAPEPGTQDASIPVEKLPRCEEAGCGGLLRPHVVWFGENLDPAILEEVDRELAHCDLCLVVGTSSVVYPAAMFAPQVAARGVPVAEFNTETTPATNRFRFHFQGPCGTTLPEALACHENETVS
Assay: SIRT5 deacylase inhibitors, dose response, biochemical, fluorescence imaging, cherry-pick, set 6 (AID 720597);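 note: lower AMC signal can also come from blocking the trypsin step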

Row | SMILES | outcome
1 | C[C@H]1CN([C@@H](C)CO)S(=O)(=O)c2ccc(C#CC3CC3)cc2O[C@H]1CN(C)Cc1ccccc1F | inactive
2 | C[C@H]1CCCCO[C@@H](CN(C)C(=O)Nc2ccc(C(F)(F)F)cc2)[C@@H](C)CN([C@@H](C)CO)C(=O)c2cc(NS(=O)(=O)c3ccc(Cl)cc3)ccc2O1 | inactive
3 | Cc1ccc(S(=O)(=O)N(C)C[C@@H]2OCCCC[C@H](C)Oc3ccc(NS(=O)(=O)c4ccccc4)cc3C(=O)N([C@H](C)CO)C[C@@H]2C)cc1 | inactive
4 | COc1ccc(NC(=O)N(C)C[C@@H]2Oc3ccc(NS(=O)(=O)c4ccc(F)cc4)cc3C(=O)N([C@H](C)CO)C[C@@H]2C)cc1 | inactive
5 | C[C@H]1CN([C@@H](C)CO)C(=O)c2cc(NC(=O)C3CC3)ccc2O[C@H]1CN(C)S(=O)(=O)c1cn(C)cn1 | inactive
6 | O=C(NCC[C@@H]1CC[C@H](NS(=O)(=O)c2cccc(F)c2)[C@@H](CO)O1)C1CCOCC1 | inactive
7 | C[C@@H]1CN([C@@H](C)CO)C(=O)Cc2cc(NS(=O)(=O)c3ccccc3)ccc2O[C@H]1CN(C)CC1CCCCC1 | inactive
8 | CCCC#Cc1ccc([C@H]2[C@H](CO)N3CCCCN(S(=O)(=O)Cc4ccccc4)C[C@@H]23)cc1 | inactive
9 | COc1cccc(S(=O)(=O)N(C)C[C@H]2Oc3cc(C4=CCCCC4)ccc3S(=O)(=O)N([C@H](C)CO)C[C@@H]2C)c1 | inactive
10 | CNC[C@@H]1Oc2ccc(NC(=O)Nc3ccc(F)cc3)cc2CC(=O)N([C@H](C)CO)C[C@@H]1C | inactive
11 | C[C@@H]1CN([C@@H](C)CO)S(=O)(=O)c2ccc(C#CC3CC3)cc2O[C@@H]1CN(C)C(=O)c1cccc(F)c1 | inactive
12 | O=C(NCC[C@H]1CC[C@H](NS(=O)(=O)c2cccc(F)c2)[C@H](CO)O1)C1CCOCC1 | inactive
13 | CN(C)C(=O)c1cccc(-c2ccc([C@H]3[C@@H](CO)N4CCCCN(S(C)(=O)=O)C[C@H]34)cc2)c1 | inactive
14 | COc1ccc(NC(=O)N[C@@H]2CC[C@H](CCn3cc(-c4ccc(OC)cc4)nn3)O[C@@H]2CO)cc1 | inactive
15 | CN(C)c1ccc2c(c1)[C@@H]1C[C@@H](CC(=O)NCc3ccccc3)O[C@H](CO)[C@@H]1O2 | inactive
16 | COCC(=O)N1[C@H](CO)[C@@H](c2ccccc2)C12CN(Cc1cc(F)ccc1F)C2 | inactive
17 | C[C@H]1CCCCO[C@H](CN(C)S(=O)(=O)c2ccc(Cl)cc2)[C@@H](C)CN([C@@H](C)CO)C(=O)c2cc(NS(=O)(=O)c3ccccc3)ccc2O1 | inactive
18 | COc1ccc(C#Cc2ccc([C@H]3[C@@H](CO)N4C(=O)CN(C(=O)c5cccnc5)C[C@@H]34)cc2)cc1 | inactive
19 | C[C@H]1CN([C@@H](C)CO)S(=O)(=O)c2ccc(/C=C/c3ccccc3)cc2O[C@@H]1CN(C)C(=O)NC1CCCC1 | inactive
20 | O=C(CCN1CCCCC1)N[C@H]1CC[C@H](CC(=O)N2CCC(Cc3ccccc3)CC2)O[C@@H]1CO | inactive
21 | COc1ccc(NC(=O)N(C)C[C@@H]2Oc3ccc(NS(=O)(=O)c4ccc(F)cc4)cc3C(=O)N([C@H](C)CO)C[C@H]2C)cc1 | inactive

Row | SMILES | outcome
22 | CC(=O)N(C)C[C@@H]1Oc2ncc(C#Cc3cccc(F)c3)cc2C(=O)N([C@H](C)CO)C[C@H]1C | inactive
23 | C[C@@H]1CN([C@@H](C)CO)C(=O)c2cccc(NC(=O)c3ccncc3)c2O[C@H]1CN(C)S(C)(=O)=O | inactive
24 | CC(C)CC#Cc1ccc2c(c1)O[C@@H](CN(C)C(=O)NC1CCCC1)[C@H](C)CN([C@H](C)CO)S2(=O)=O | inactive
25 | Cc1noc(C)c1S(=O)(=O)Nc1ccc2c(c1)CC(=O)N([C@H](C)CO)C[C@H](C)[C@H](CN(C)Cc1ccncc1)O2 | inactive
26 | COc1ccccc1S(=O)(=O)N(C)C[C@H]1Oc2cc(C#CCC3CCCC3)ccc2S(=O)(=O)N([C@@H](C)CO)C[C@@H]1C | inactive
27 | C[C@@H]1CN([C@@H](C)CO)C(=O)Cc2cc(NC(=O)Nc3ccc(F)cc3)ccc2O[C@@H]1CN(C)C | inactive
28 | C[C@H]1CN([C@@H](C)CO)C(=O)c2cc(NC(=O)CCC(F)(F)F)ccc2O[C@H]1CN(C)Cc1ccc(C(F)(F)F)cc1 | inactive
29 | COCCOC(=O)N1C(=O)[C@@]2(c3cc(C#CCCO)ccc31)[C@H](c1ccccc1OCCO)N1[C@H](c3ccccc3)[C@H](c3ccccc3)OC(=O)[C@H]1[C@@H]2C(=O)N1CCN(c2ncccn2)CC1 | inactive
30 | C[C@@H]1CN([C@H](C)CO)S(=O)(=O)c2ccc(/C=C/c3ccccc3)cc2O[C@@H]1CN(C)C(=O)c1ccc2c(c1)OCO2 | inactive
31 | C[C@@H]1CN([C@H](C)CO)C(=O)Cc2cc(NC(=O)Cc3cn(C)c4ccccc34)ccc2O[C@@H]1CN(C)C | inactive
32 | COc1ccc(CN(C)C[C@H]2Oc3ccc(NS(=O)(=O)c4ccc(Cl)cc4)cc3CC(=O)N([C@@H](C)CO)C[C@@H]2C)cc1 | inactive
33 | C[C@H]1CN([C@@H](C)CO)C(=O)c2cc(C#CCC3CCCC3)cnc2O[C@H]1CN(C)C(=O)c1cnccn1 | inactive
34 | O=C(NCC[C@H]1CC[C@H](NS(=O)(=O)c2cccc(F)c2)[C@@H](CO)O1)C1CCOCC1 | inactive
35 | C[C@H]1CN([C@@H](C)CO)C(=O)c2ccccc2-c2ccccc2CO[C@@H]1CN(C)Cc1cccc(C(F)(F)F)c1 | inactive
36 | C[C@H]1CCCCO[C@H](CN(C)S(=O)(=O)c2ccc(Cl)cc2)[C@@H](C)CN([C@@H](C)CO)C(=O)c2cc(NS(=O)(=O)c3ccc(F)cc3)ccc2O1 | inactive
37 | COc1ccc(S(=O)(=O)N(C)C[C@@H]2OCCCC[C@H](C)Oc3ccc(NS(=O)(=O)c4ccc(F)cc4)cc3C(=O)N([C@H](C)CO)C[C@H]2C)cc1 | inactive
38 | O=S(=O)(c1ccccc1)N1CCCCN2[C@H](C1)[C@H](c1ccc(C#CC3CCCC3)cc1)[C@@H]2CO | inactive
39 | Cc1cccc(-c2noc(CN(C(=O)c3ccc(Br)o3)C(C)C)n2)c1 | inactive
40 | COc1cccc(S(=O)(=O)N(C)C[C@@H]2Oc3cc(C4=CCCCC4)ccc3S(=O)(=O)N([C@H](C)CO)C[C@@H]2C)c1 | inactive
41 | COc1ccc(NC(=O)N(C)C[C@H]2OCCCC[C@@H](C)Oc3ccc(NC(=O)Cc4ccccc4)cc3C(=O)N([C@H](C)CO)C[C@@H]2C)cc1 | inactive
42 | C[C@H](CO)N1C[C@H](C)[C@@H](CN(C)CC2CCCCC2)Oc2c(NC(=O)CCCCCC(=O)Nc3ccccc3N)cccc2C1=O | inactive

Row | SMILES | outcome
43 | C[C@@H]1CN([C@H](C)CO)C(=O)c2cc(NS(=O)(=O)c3ccccc3)ccc2O[C@@H](C)CCCCO[C@H]1CN(C)Cc1ccc(C(F)(F)F)cc1 | inactive
44 | COc1ccccc1C#Cc1ccc([C@H]2[C@@H](CO)N3CCCCN(C(=O)C4CCCC4)C[C@@H]23)cc1 | inactive
45 | CCCC#Cc1ccc2c(c1)O[C@@H](CN(C)C(=O)c1cnccn1)[C@@H](C)CN([C@@H](C)CO)S2(=O)=O | inactive
46 | COc1ccc(-c2cnc3c(c2)C(=O)N([C@@H](C)CO)C[C@H](C)[C@@H](CN(C)Cc2ccc(C(=O)O)cc2)O3)cc1 | inactive
47 | O=C(NCC[C@H]1CC[C@@H](NC(=O)C2CC2)[C@@H](CO)O1)c1cc(Cl)cc(Cl)c1 | inactive
48 | C[C@H]1CN([C@@H](C)CO)C(=O)c2cc(-c3ccc(C#N)cc3)cnc2O[C@@H]1CN(C)C(=O)Nc1ccc(C(F)(F)F)cc1 | inactive
49 | Cc1ccc(S(=O)(=O)N(C)C[C@@H]2Oc3ncc(C#Cc4ccc(C(F)(F)F)cc4)cc3C(=O)N([C@H](C)CO)C[C@@H]2C)cc1 | inactive
50 | O=S(=O)(NC[C@@H]1CC[C@H]2[C@H](CN2Cc2cccc(-c3ccccn3)c2)O1)c1ccccc1 | inactive
51 | C[C@H](CO)N1C[C@H](C)[C@H](CN(C)CC2CCCCC2)Oc2ccc(NS(=O)(=O)c3ccc(Cl)cc3)cc2CC1=O | inactive
52 | COc1ccc(S(=O)(=O)Nc2ccc3c(c2)CC(=O)N([C@H](C)CO)C[C@H](C)[C@@H](CN(C)CC2CCCCC2)O3)cc1 | inactive
53 | COc1ccc(NC(=O)Nc2cccc3c2O[C@@H](CN(C)Cc2ccc(C(F)(F)F)cc2)[C@@H](C)CN([C@H](C)CO)C3=O)cc1 | inactive
54 | C[C@@H]1CN([C@H](C)CO)C(=O)c2cc(NS(=O)(=O)c3ccc(F)cc3)ccc2O[C@@H](C)CCCCO[C@@H]1CN(C)S(=O)(=O)c1ccc(Cl)cc1 | inactive
55 | COc1cccc(S(=O)(=O)N(C)C[C@@H]2Oc3cc(C4=CCCCC4)ccc3S(=O)(=O)N([C@H](C)CO)C[C@H]2C)c1 | inactive
56 | COc1cccc(S(=O)(=O)N(C)C[C@@H]2Oc3cc(C4=CCCCC4)ccc3S(=O)(=O)N([C@@H](C)CO)C[C@@H]2C)c1 | inactive
57 | Cc1ccc(S(=O)(=O)N(C)C[C@@H]2OCCCC[C@@H](C)Oc3ccc(NS(=O)(=O)c4ccccc4)cc3C(=O)N([C@@H](C)CO)C[C@@H]2C)cc1 | inactive
58 | C[C@H](CO)N1C[C@H](C)[C@H](CN(C)Cc2cccc(C(F)(F)F)c2)Oc2ncc(C#Cc3ccccc3)cc2C1=O | inactive
59 | CN(C)C(=O)c1cccc(-c2ccc([C@@H]3[C@H]4CN(S(C)(=O)=O)CCCCN4[C@H]3CO)cc2)c1 | inactive
60 | O=C(NC1CCCC1)N[C@@H]1CC[C@H](CC(=O)N2CCOCC2)O[C@H]1CO | inactive
61 | O=C(CN1CCOCC1)N1CCCCN2[C@H](C1)[C@H](c1ccc(-c3ccccc3F)cc1)[C@@H]2CO | inactive
62 | COc1ccccc1NC(=O)Nc1ccc2c(c1)C(=O)N(C)C[C@H](OC)[C@H](C)CN[C@@H](C)CO2 | inactive
63 | CC(=O)N(C)C[C@@H]1Oc2ncc(-c3ccccc3C)cc2C(=O)N([C@H](C)CO)C[C@H]1C | inactive
